Bim-Mcl-1: inhibitors of Bim peptide binding to Mcl-1, primary screen, biochemical, bead-based flow cytometry, multiplex. inhibition, % at 10 µM. Bim peptide-Mcl-1 binding. Induced myeloid leukemia cell differentiation protein Mcl-1 (Homo sapiens), Q07820. 0.1% of 190,000 active. AID 1009, 2008; in the data active means inhibition above about 40%;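 further: 0% = no compound tracer wells and 100% = peptide blocker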
Target sequence (Q07820 whole entry, looked up): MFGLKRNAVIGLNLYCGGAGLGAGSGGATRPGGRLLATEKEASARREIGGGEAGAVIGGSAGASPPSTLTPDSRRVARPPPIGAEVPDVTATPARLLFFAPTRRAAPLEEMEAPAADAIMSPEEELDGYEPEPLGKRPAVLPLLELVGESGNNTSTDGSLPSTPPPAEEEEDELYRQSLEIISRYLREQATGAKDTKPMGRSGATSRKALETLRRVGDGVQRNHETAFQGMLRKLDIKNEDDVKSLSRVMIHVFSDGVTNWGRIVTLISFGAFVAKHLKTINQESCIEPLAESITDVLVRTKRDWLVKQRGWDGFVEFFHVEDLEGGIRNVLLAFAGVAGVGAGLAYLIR
GLD-1 TGE inh: GLD-1/TGE RNA complex disruptors, primary screen, biochemical, fluorescence polarization. AID 2280, 2010. purified GLD-1 + fluorescein TGE RNA. 0.44% of 320,000 active. Female germline-specific tumor suppressor gld-1 (Caenorhabditis elegans), Q17339. inhibition, % at 5.96 µM;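 active means percent inhibition above a per-plate cutoff, the plate mean of test compounds plus 3 SD, cut at about 30% in these data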;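 further: 0% = DMSO wells with GLD-1 and probe and 100% = wells lacking GLD-1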
BCLXL inh: inhibitors of human Bcl-xL, primary screen, biochemical, fluorescence polarization, HTS | GST-Bcl-xL / FITC-Bim BH3 peptide fluorescence polarization | AID 2129, 2009 | 0.7% of 320,000 active | inhibition, % at 10.9 µM | Bcl-2-like protein 1 (Homo sapiens), Q07817;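 active means inhibition above the mean of all tested compounds plus 3 SD, cutoff set per campaign, cut at about 30% in these data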;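 further: 0% = DMSO wells and 100% = unlabeled Bim-BH3 peptide competitor; inhibitors lower millipolarization by displacing the labeled peptide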
Target sequence (Q07817 whole entry, looked up): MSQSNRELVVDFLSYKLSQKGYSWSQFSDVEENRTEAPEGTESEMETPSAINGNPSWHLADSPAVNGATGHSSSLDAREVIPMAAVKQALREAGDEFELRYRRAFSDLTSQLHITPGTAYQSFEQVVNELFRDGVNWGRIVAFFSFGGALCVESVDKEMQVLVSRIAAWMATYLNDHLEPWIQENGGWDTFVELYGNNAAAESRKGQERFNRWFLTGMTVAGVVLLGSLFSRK
MCL1 BIM primary: inhibitors of MCL1 binding to BIM-BH3, primary screen, biochemical, fluorescence polarization | Induced myeloid leukemia cell differentiation protein Mcl-1 (Homo sapiens), Q07820 | GST-MCL1 / FITC-Bim-BH3 fluorescence polarization | inhibition, % at 10.9 µM | 0.68% of 320,000 active | AID 2057, 2009;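 active means inhibition above the mean inhibition of all tested compounds plus 3 SD, set per campaign, cut at about 40% in these data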;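 further: 0% = DMSO wells and 100% = unlabeled Bim-BH3 peptide control; higher means more loss of mP so more displacement of Bim peptide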
Mcl1 Noxa PPI: Mcl-1/Noxa binding inhibitors, primary screen, biochemical, TR-FRET, 1536-well; Induced myeloid leukemia cell differentiation protein Mcl-1 (Homo sapiens), Q07820; inhibition, % at 21.7 µM; TR-FRET Mcl-1/Noxa peptide binding, 2 h; 1.5% of 220,000 active;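 active means compounds that cut the protein-peptide binding signal by more than 50% relative to plate controls in a single-dose test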;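 further: His-tagged Mcl-1 with rhodamine Noxa BH3 peptide and terbium anti-His antibody; 0% = Mcl-1 plus Noxa peptide wells and 100% = peptide-only wells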
Mcl1 Bid PPI: Mcl-1/Bid binding inhibitors, primary screen, biochemical, TR-FRET, 1536-well; TR-FRET Mcl-1/Bid-Dy647 peptide binding; Induced myeloid leukemia cell differentiation protein Mcl-1 (Homo sapiens), Q07820; inhibition, % at 21.7 µM; 0.97% of 220,000 active;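 active means compounds that cut the binding signal by more than half at the single screening dose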;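 further: His-tagged Mcl-1 with europium anti-His antibody binding Bid BH3 peptide; 0% = Mcl-1 plus peptide wells and 100% = peptide-only wells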
Starred values were filed as active, the others as inactive; / = no result given. An excerpt weighted towards active compounds, which were near 2.3% of everything screened.

SMILES	Bim-Mcl-1	GLD-1 TGE inh	BCLXL inh	MCL1 BIM primary	Mcl1 Noxa PPI	Mcl1 Bid PPI
O=C1NC(c2ccccc2Cl)=N/C1=C/c1ccco1	/	14.3	11.6	8.9	60.8*	-47.0
C=CCn1c(SCC(=O)Nc2sccc2C(N)=O)nc2sc(C)c(C)c2c1=O	-3.0	-4.4	-2.2	2.6	3.1	52.3*
Cc1ccc(CNC(=O)Cn2cnc3c(NC(=O)OCc4ccccc4)ncnc32)o1	/	-1.2	-0.9	-4.4	/	/
CCOCCCNC(=O)c1ccc(Cn2c(=S)[nH]c3c([nH]c4ccc(OC)cc43)c2=O)cc1	3.0	1.8	-28.3	-23.1	56.2*	-27.4
C=CCN1C(=O)c2cccc3c(N4CCCCC4)ccc(c23)C1=O	0.0	151.2*	0.9	-12.0	-4.8	-15.0
COC(=O)c1cc(OC)c(OC)c(OC)c1[N+](=O)[O-]	/	9.9	9.6	8.9	-5.0	42.8
Cc1ccc(S(=O)(=O)Nc2ccccc2F)cc1C(=O)OC(C)C(=O)N1CCOCC1 (stereo unspecified)	/	-7.0	-3.5	-3.5	/	/
O=C1/C(=C/c2cccs2)SC(=S)N1c1cccc(O)c1	/	1.7	2.8	10.1	4.3	-8.3
C=CCNC(=S)NNC(=O)c1ccc([N+](=O)[O-])cc1	0.0	-3.6	7.9	16.0	67.6*	-13.3
C=CCOC(=O)C(=O)/C=C/c1coc2ccccc2c1=O	-1.0	63.4*	51.5*	46.5*	4.9	-5.5
Cc1ccc(C)n1-c1cccc(N)c1	3.0	-10.9	36.0*	45.3*	21.6	-76.5
COCCNC(=O)CCCCCn1c(=S)[nH]c2ccccc2c1=O	1.0	8.0	5.4	-1.4	17.7	-70.2
CCc1ccc(C(=O)NC2CCCCC2)s1	-3.0	2.2	0.7	3.9	-3.5	61.4*
CCOC(=O)CC1C(=O)NCCN1C(=O)c1ccc(Cl)cc1 (stereo unspecified)	/	3.5	3.3	8.3	/	/
O=C(Nc1cccc(N2CCCC2)c1)c1cccs1	0.0	5.8	-9.9	1.2	50.9*	-66.7
CCC(=O)N1CCN(c2ccccc2NC(=O)c2cccs2)CC1	/	10.8	8.5	9.8	/	/
Cc1ccc([N+](=O)[O-])cc1N=Nc1c(-c2ccc([N+](=O)[O-])cc2)[nH]n(C(N)=S)c1=O	0.0	/	/	/	110.9*	67.8*
Cc1ccc(-c2cc(-c3ccccc3Cl)c(C#N)c(N)n2)o1	1.0	19.3	18.1	23.3	60.1*	28.3
O=[N+]([O-])c1ccc2c(c1)nc(CO)n2Cc1ccccc1	/	-5.7	0.8	-1.9	/	/
CCN(c1ccc(NC(=O)COC(=O)CCc2cc(OC)c(OC)c(OC)c2)cc1)C(C)C	-6.0	/	/	/	58.6*	-11.0
CCCc1cc(SCC(=O)Nc2c(C)n(C)n(-c3ccccc3)c2=O)n2c(nc3ccccc32)c1C#N	2.0	6.3	7.9	-0.5	-49.8	66.1*
O=c1oc2ccccc2c(O)c1/C=C1\C=Nc2ccccc21	0.0	-18.9	-7.8	-25.7	78.2*	-53.5
CC(/C=N/n1c(-c2ccco2)n[nH]c1=S)=C\c1ccco1	-3.0	1.9	0.3	19.3	42.3	-47.2
CNc1ccc([N+](=O)[O-])cc1-c1nc2ccccc2[nH]c1=O	/	2.8	0.7	0.4	65.1*	47.8
CNc1c([N+](=O)[O-])cnn1-c1ccccn1	2.0	-2.7	0.4	-3.2	12.0	-12.5
SMILES	Bim-Mcl-1	GLD-1 TGE inh	BCLXL inh	MCL1 BIM primary	Mcl1 Noxa PPI	Mcl1 Bid PPI
Cc1ccc2sc(N3CCN(CCNC(=O)c4ccco4)CC3)nc2c1C	/	1.6	1.7	6.5	/	/
O=C(O)C1CCCCC1C(=O)Nc1nc(-c2ccc(Cl)s2)cs1 (stereo unspecified)	1.0	2.1	11.3	25.1	70.8*	-114.0
CCN1C(=O)[C@H]2[C@@H](c3ccc(-c4ccc(OC)cc4)cc3)N[C@@](CC(C)C)(C(=O)OC)[C@H]2C1=O	/	3.2	2.7	-0.1	/	/
O=C(c1ccccc1)N1CCN(C(=O)c2ccc([N+](=O)[O-])cc2)CC1	-3.0	-3.8	-1.8	-11.7	54.2*	9.9
O=C(NCC(c1cccnc1)N1CCN(c2ccc(F)cc2)CC1)c1ccco1 (stereo unspecified)	0.0	4.5	151.0*	0.1	11.5	-10.8
c1ccc(-c2nc(-c3ccco3)n3ccccc23)cc1	4.0	20.7	65.3*	44.8*	25.0	-0.9
COc1ccc(CCC(=O)NNC(=S)Nc2cccc(C(C)=O)c2)cc1	-6.0	0.6	2.1	8.3	-29.7	-21.1
Cc1[nH]n2c(=O)c3c(nc2c1-c1ccccc1)CCCC3	-3.0	0.9	1.6	1.9	19.3	-10.4
CC[C@H](C)NC(=O)c1ccc(Cn2c(=S)[nH]c3c([nH]c4ccc(OC)cc43)c2=O)cc1	-14.0	0.4	-1.3	1.8	76.0*	26.7
COCc1nnc(NC(=O)c2c(-c3c(Cl)cccc3Cl)noc2C)s1	/	-7.0	-3.2	-16.2	/	/
CCN(C(=O)C1CCCN1S(=O)(=O)c1ccc2c(c1)n(C)c(=O)c(=O)n2C)c1ccccc1 (stereo unspecified)	/	-4.5	0.1	7.3	/	/
CC(C)N1CCc2c(sc(NC(=O)c3cc4cc([N+](=O)[O-])ccc4s3)c2C(N)=O)C1	1.0	/	/	/	76.3*	35.1
COc1ccc(NC(=O)CSc2nnc(N)s2)cc1	1.0	-3.1	6.8	-0.3	-11.5	-43.3
COC(=O)c1sc(-c2ccc(Cl)cc2)cc1N	/	5.3	1.6	2.6	13.0	-21.0
Cn1c(-[n+]2c(-c3ccccc3)cc(-c3ccccc3)cc2-c2ccccc2)nc2cc([N+](=O)[O-])ccc21	-2.0	-1.9	-8.4	-20.8	64.2*	-22.2
CN(C)S(=O)(=O)c1cccc(N=c2scc(-c3ccc4c(c3)NC(=O)CO4)n2CC2CCCO2)c1 (stereo unspecified)	-1.0	2.1	8.4	3.0	-2.8	74.2*
O=C(O)c1cc(-c2ccc(/C=C3/SC(=S)N(Cc4ccccc4)C3=O)o2)ccc1Cl	16.0	/	/	/	85.1*	100.7*
O=C(NCc1nnc(SCC(=O)N2CCOCC2)o1)c1c(F)cccc1Cl	3.0	8.5	-0.2	-5.5	19.3	77.3*
Cc1ccc(NC(=O)c2cc(S(=O)(=O)NCCC3=CCCCC3)ccc2F)cc1F	68.0*	3.8	3.3	7.9	10.4	-4.0
COc1cccc(CNC(=O)[C@@H](C)N2C(=O)N3CCc4c([nH]c5ccc(OC)cc45)C3(C)C2=O)c1 (stereo partly specified)	/	5.3	1.9	0.5	/	/
COc1cc(C2C(C#N)=C(N)Oc3cc(C)n(CC4CCCO4)c(=O)c32)cc2c1OCO2 (stereo unspecified)	-2.0	/	/	/	-7.0	-39.4
Cc1cc(NC(=O)C(C)SCC(=O)Nc2ccccc2C(C)(C)C)no1 (stereo unspecified)	/	2.6	1.6	-7.6	/	/

Screening data as filed in PubChem BioAssay.
